Assay outcomes: PubChem BioAssay, The Scripps Research Institute Molecular Screening Center
HGIII-sPLA2 inh: Blocks human group III sPLA2 activity. Q9NZ20. QFRET BODIPY PC-A2 liposome hydrolysis, fluorescence. inhibition, % at 12.2 µM. hit rate 0.56% among 370,000. AID 743126;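 active = inhibition above mean plus 3 SD of compounds lying within the high and low control bounds, cut at about 19% in these data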
Target sequence (Q9NZ20 whole entry, looked up): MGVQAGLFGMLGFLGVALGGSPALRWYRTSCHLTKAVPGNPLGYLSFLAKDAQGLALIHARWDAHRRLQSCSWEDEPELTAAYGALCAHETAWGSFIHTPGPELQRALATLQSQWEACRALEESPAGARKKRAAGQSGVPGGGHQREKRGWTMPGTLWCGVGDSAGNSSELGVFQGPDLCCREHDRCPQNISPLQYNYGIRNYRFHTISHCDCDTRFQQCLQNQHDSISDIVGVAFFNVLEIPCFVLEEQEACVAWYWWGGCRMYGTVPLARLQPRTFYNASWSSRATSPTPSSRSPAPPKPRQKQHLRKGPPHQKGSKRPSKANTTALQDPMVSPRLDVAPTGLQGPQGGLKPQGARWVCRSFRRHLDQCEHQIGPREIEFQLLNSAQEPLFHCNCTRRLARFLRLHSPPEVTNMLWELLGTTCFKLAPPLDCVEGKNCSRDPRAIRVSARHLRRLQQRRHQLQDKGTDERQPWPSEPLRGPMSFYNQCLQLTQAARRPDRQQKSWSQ
MsrA inhibitor: inhibitors of bovine MsrA; purified bovine MsrA, absorbance read-out; inhibition, % at 15.5 µM; hit rate 0.75% among 360,000; in the data active = inhibition above about 4.5%
rCAG binder: r(CAG) repeat RNA binding. TO-PRO-1 dye displacement fluorescence. inhibition, % at 3 µM. hit rate 1.3% among 370,000;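 active = inhibition above the plate cutoff, the mean of all test compounds on that plate plus 3 SD, cut at about 35% in these data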;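 also: higher means more dye released from RNA so lower well fluorescence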
bovine MsrA act: activators of bovine methionine sulfoxide reductase A. purified bovine MsrA, absorbance read-out. activation, % at 10.6 µM. hit rate 0.3% among 360,000. AID 602163; in the data active = activation above about 7.5%
rCAG binder conf: r(CAG) RNA repeat binding, confirmation | shares compounds with rCAG binder | TO-PRO-1 dye displacement fluorescence | inhibition, % at 3 µM | hit rate 70% among 4,300 | AID 652065;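 active = inhibition above a per-plate cutoff, the mean inhibition of sample wells plus 3 SD, cut at about 35% in these data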;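 also: loss of TO-PRO-1 fluorescence as compound displaces dye from 1x1 AA loop RNA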
DNA CAG counter: counter-screen for rCAG RNA binders: DNA CAG dye complex inhibitors | shares compounds with rCAG binder | d(CAG) DNA oligo TO-PRO-1 dye displacement, fluorescence | inhibition, % at 3 µM | hit rate 94% among 4,300 | AID 652068;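 active = inhibition above its plate's cutoff, the mean test-well inhibition plus 3 SD, cut at about 4.8% in these data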;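 also: hits displace the dye from DNA and so lower well fluorescence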
DNA CAG DR: counter-screen for rCAG binders: inhibitors of DNA CAG TO-PRO-1 complex. DNA CAG/GTC duplex TO-PRO-1 dye displacement fluorescence. shares compounds with rCAG binder. IC50, µM. hit rate 20% among 250; in the data active = IC50 below about 10 µM
Of the large screens only hits and unclear results are named; the others gave an inactive call (follow-up assays come after a bar, where shown). A selection: hits, their analogues and other compounds. The true share with any hit is near 2.8%.

Cc1noc(NS(=O)(=O)c2ccc(NC(=O)c3ccccc3NS(=O)(=O)c3ccc(F)cc3)cc2)c1C	rCAG binder 68 | rCAG binder conf 56 | DNA CAG counter 21
O=C(CSc1nc2ccccc2o1)Nc1nc(-c2ccccc2)cs1	none
Cc1ccc(N=C2NC(=O)S/C2=C\c2ccco2)cc1	none
Cc1ccc(CSCCNS(=O)(=O)c2ccccc2)cc1	none
O=C(O)CSC(C(=O)Nc1ccc(Br)cc1)c1ccc(Cl)cc1 (stereo not drawn)	rCAG binder 37.2 | rCAG binder conf inactive | DNA CAG counter 5.4
O=C(/C=C/c1ccco1)NC(=S)Nc1cccc([N+](=O)[O-])c1	rCAG binder 53.7 | rCAG binder conf inactive | DNA CAG counter 18.4
COc1cc([N+](=O)[O-])ccc1NC(=O)Nc1cccnc1	none
COc1ccccc1NS(=O)(=O)c1ccc(C)c(NS(=O)(=O)c2cc(C(=O)O)cc(C)c2C)c1	rCAG binder 42 | rCAG binder conf inactive | DNA CAG counter 7.3
CC(C)(C)OC(=O)NCC(=O)Oc1cc2oc(=O)cc(-c3ccccc3)c2cc1Cl	none
O=[N+]([O-])c1cc(-c2ccccc2)cc([N+](=O)[O-])c1O	none
O=C1NC(=Nc2ccccc2)S/C1=C\C=C\c1ccco1	rCAG binder 68.8 | rCAG binder conf 61.5 | DNA CAG counter 30.5
Cc1ccc(Sc2ccc(S(=O)(=O)Nc3ccc(CC(=O)O)cc3)cc2)cc1C	rCAG binder 52 | rCAG binder conf 44 | DNA CAG counter 14
FC(F)(F)c1ccccc1/C=N/n1c(COc2ccccc2)n[nH]c1=S	rCAG binder 44.5 | rCAG binder conf inactive | DNA CAG counter 5.5
CC1=C(Nc2ccc(C(=O)O)cc2)C(=O)c2ccccc2C1=O	none
O=C(CNC(=O)/C=C/c1ccco1)N=Nc1c(O)[nH]c2ccccc12	rCAG binder 34.8 | rCAG binder conf 40.2 | DNA CAG counter 16.8
CN(C)CCCCCCCCCCC(=O)/C=N/O	none
Cc1ccc(NC(=O)CSCC(=O)N(C)CC(=O)Nc2c(C)cccc2C)cc1	none
Cc1ccc2cc(C#N)c(N3CCCN(S(=O)(=O)c4ccc(F)cc4)CC3)nc2c1	none
Cc1noc(NS(=O)(=O)c2ccc(NC(=O)c3cc(S(=O)(=O)N(C)c4ccccc4)ccc3Cl)cc2)c1C	rCAG binder 77 | rCAG binder conf 76 | DNA CAG counter 41
Cc1cc(NC(=O)c2cc3cc([N+](=O)[O-])ccc3s2)no1	none
Cc1cc(OCc2nn[nH]n2)c2c(C)c(Cc3ccccc3)c(=O)oc2c1	rCAG binder 49.7 | rCAG binder conf 50.3 | DNA CAG counter 12.7
COc1ccc(Br)cc1CNc1ccccc1	none
Cc1ccc(N=C2NC(=O)/C(=C/C=C/c3ccco3)S2)cc1	rCAG binder 58.6 | rCAG binder conf 53.9 | DNA CAG counter 26.4
COc1ccc(-c2csc(NC(=S)NC(=O)/C=C/c3ccco3)n2)cc1Br	rCAG binder 66.8 | rCAG binder conf inactive | DNA CAG counter 16.3
CCC(C(=O)Nc1cc(C(=O)Nc2cc(C)ccn2)ccc1Cl)c1ccccc1 (stereo not drawn)	none
CCCc1nc2cc(Cl)c([N+](=O)[O-])cc2o1	none
CCOC(=O)C1CCN(C(=O)CN(c2cc(Cl)ccc2OC)S(=O)(=O)c2ccccc2)CC1	none
O=C(N/N=C/c1cc(Br)c(O)c(Br)c1)c1cccnc1	none
Cc1ccc(S(=O)(=O)NCC(=O)OCc2ccccc2)cc1	none
Cc1sc2nc(SCc3ccc(C(=O)O)cc3)n(Cc3ccco3)c(=O)c2c1C	rCAG binder 55 | rCAG binder conf 57 | DNA CAG counter 20
O=C(N/N=C/c1c(O)n(Cc2ccccc2)c(=O)c2ccccc12)c1cccnc1	rCAG binder 69.3 | rCAG binder conf 63.7 | DNA CAG counter 24.8
COc1cc(/C=C/C(=O)OCC(=O)c2ccc(S(=O)(=O)N3CCCCC3)cc2)cc(OC)c1OC	none
CC(=O)Nc1ccc(NC(=O)CCOc2cc(C)ccc2C)cc1	none
O=C(Nc1ccccc1F)C1CCCN1S(=O)(=O)c1cccc2nsnc12 (stereo not drawn)	none
COc1cccc(N2CCN(C(=S)Nc3ccccc3OC)CC2)c1	none
CCCn1c(SCC(=O)N2CCN(C(C)=O)CC2)nc2sc3c(c2c1=O)CCC3	none
FC(F)(F)c1ccccc1Cc1c(-c2ccco2)nc2ccc(Br)cn12	rCAG binder 39 | rCAG binder conf inactive | DNA CAG counter inactive
COc1ccccc1NS(=O)(=O)c1ccc(C)c(C(=O)Nc2ccc(S(=O)(=O)Nc3onc(C)c3C)cc2)c1	rCAG binder 63 | rCAG binder conf 57 | DNA CAG counter 22
CC(C)Oc1ccc(C(=O)N/N=C/c2ccc(-c3ccc(S(=O)(=O)Nc4ncccn4)cc3)o2)cc1	rCAG binder 54 | rCAG binder conf 65 | DNA CAG counter 22
COc1ccc(Cn2c(O)c(/C=N/NC(=O)c3cccnc3)c3ccccc3c2=O)cc1	rCAG binder 75.5 | rCAG binder conf 70.8 | DNA CAG counter 32.7 | DNA CAG DR inactive
COc1cccc(C(c2sc3ncnn3c2O)N2CCc3ccccc3C2)c1 (stereo not drawn)	none
C=CCn1c(CSCc2ccc(Cl)cc2Cl)nnc1SCC(=O)Nc1ccc(C(=O)O)cc1	rCAG binder 36 | rCAG binder conf 53 | DNA CAG counter 16
CCOC(=O)N1CCC(Nc2nc3ccccc3n3nnnc23)CC1	none
COc1cc(NC(=O)c2ccc(NS(=O)(=O)c3c(C)noc3C)cc2)cc(OC)c1	none
Cc1cccc(N=C2NC(=O)/C(=C/C=C/c3ccco3)S2)c1C	rCAG binder 66.6 | rCAG binder conf 64.0 | DNA CAG counter 30.9
COc1ccc(CN2C(=O)Cc3c2nc(N)c2c(N)nc(N4CCOCC4)c(C#N)c32)cc1	none
Cc1ccc(-c2cc(C(=O)Nc3ccc(S(=O)(=O)Nc4ncccn4)cc3)[nH]n2)c(O)c1C	rCAG binder 61 | rCAG binder conf 53 | DNA CAG counter 19
COc1ccc(C(=O)CSc2nc(=O)n3ccc(C)cc3n2)cc1	none
Cc1noc(NS(=O)(=O)c2ccc(NC(=O)c3cc(-c4ccccc4Cl)nc4ccccc34)cc2)c1C	rCAG binder 83 | rCAG binder conf 75 | DNA CAG counter 34 | DNA CAG DR 8.5
O=C(NCc1ccccc1)c1c[nH]c2ccc(S(=O)(=O)Nc3ccc4c(c3)OCCO4)cc2c1=O	rCAG binder 36.7 | rCAG binder conf inactive | DNA CAG counter 12.3
O=C(N/N=C/c1ccsc1)c1ccccn1	none
O=C(O)c1ccc(-n2c(O)c(C=C3N=c4ccccc4=N3)sc2=S)cc1	rCAG binder 80 | rCAG binder conf 62 | DNA CAG counter 24
